Screening results deposited in PubChem by National Center for Advancing Translational Sciences (NCATS).
The list is not random: actives were taken first. Their share in the collection is about 18%.
TDP1 block: inhibitors of human tyrosyl-DNA phosphodiesterase TDP1; Q9NUW8; Potency, µM (highest dose often 130 µM), hits mostly inhibitors; AID 485290; 0.28% of 350,000 active; recombinant TDP1, AlphaScreen DNA substrate cleavage; further: nearly all actives have a fitted effect of over 40% in size
Target sequence (Q9NUW8 whole entry, looked up): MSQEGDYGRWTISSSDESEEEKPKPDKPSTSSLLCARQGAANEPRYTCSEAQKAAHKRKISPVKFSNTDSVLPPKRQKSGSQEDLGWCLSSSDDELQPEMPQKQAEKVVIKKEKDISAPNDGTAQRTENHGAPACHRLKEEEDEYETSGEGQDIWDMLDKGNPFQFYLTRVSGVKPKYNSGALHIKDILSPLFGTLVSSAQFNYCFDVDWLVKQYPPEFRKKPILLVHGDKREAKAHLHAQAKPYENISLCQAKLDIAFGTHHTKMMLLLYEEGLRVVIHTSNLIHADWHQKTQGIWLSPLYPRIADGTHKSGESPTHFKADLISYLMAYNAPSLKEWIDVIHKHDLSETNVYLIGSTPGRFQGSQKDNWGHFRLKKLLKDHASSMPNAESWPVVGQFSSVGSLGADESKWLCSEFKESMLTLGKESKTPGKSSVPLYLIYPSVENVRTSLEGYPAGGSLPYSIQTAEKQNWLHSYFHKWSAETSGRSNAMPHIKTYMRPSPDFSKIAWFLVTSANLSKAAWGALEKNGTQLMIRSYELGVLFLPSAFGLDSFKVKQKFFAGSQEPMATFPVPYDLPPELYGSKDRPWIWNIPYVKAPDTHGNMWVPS
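AlphaScreen read-out: signal falls as enzyme removes the 3' tyrosine-FITC from a 5'-biotinylated DNA oligo (15 nM, 5 min, RT). Enzyme was E. coli-made recombinant Tdp1 at 1 nM, exposed to compound for 15 min beforehand; beads 10 ug/ml, 10 min.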
TGFb SMAD3 inh: TGF-b pathway inhibition. 1.2% of 410,000 active. Potency, µM (series often up to 46.1 µM), hits mostly inhibitors. HepG2 CAGA-GFP TGF-b/SMAD3 reporter, GFP fluorescence, 18 h; TGF-beta stimulated, 500 pg/mL final; further: nearly all actives have a fitted effect of over 65% in size
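Read-out: total well GFP (ex488/em500-530) summed from mean per-cell fluorescence. Cells: HEPG2 CAGA-GFP, 1% FBS DMEM, 18 h at 37 degrees C with 500 pg/mL final TGF-beta. Unstimulated wells served as the full-inhibition control; stimulated DMSO wells = 0%.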
TDP1 cell CPT: growth inhibition of DT40 Tdp1-/-;hTDP1 cells with camptothecin (screen for TDP1 inhibitors); chicken DT40 Tdp1-/-;hTDP1 cells + 20 nM CPT, ATP luminescence, 48 h; Potency, µM (series often up to 46.2 µM), most hits filed as inhibitors; 12% of 420,000 active; AID 686979; further: nearly all actives have a fitted effect of over 55% in size
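Chicken DT40 Tdp1-/- cells stably complemented with human TDP1 were seeded at 400 cells/well in medium containing 20 nM camptothecin, exposed to pin-transferred compounds, and grown at 37 °C for at least 48 hr. Viability was read as ATP luminescence.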
HepG2 viability: counter-screen for TGF-b inhibitors: cytotoxicity in HepG2 cells | 0.76% of 410,000 active | HepG2 CAGA-GFP viability, ATP luminescence, 18 h | Potency, µM (titrated, usually from 46.1 µM), hits mostly cytotoxic | AID 588856
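CellTiter-Glo luminescence gave cytotoxicity after 18 hours at 37 degrees C. The cells were HepG2 CAGA-GFP in 1% FBS DMEM, stimulated with 500 pg/mL TGF-beta after compound addition. %Activity was normalised to no-cell wells (complete cell-killing) and DMSO (no toxicity), and curves were fitted and classified.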
TDP1 cell noCPT: qHTS for Inhibitors of human tyrosyl-DNA phosphodiesterase 1 (TDP1): qHTS in cells in absence of CPT; 15% of 420,000 active; DT40 Tdp1-/- hTDP1 cells, no CPT, ATP luminescence, 48 h; Potency, µM (doses to about 46.2 µM), most hits filed as inhibitors; further: nearly all actives have a fitted effect of over 55% in size
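Chicken DT40 Tdp1-/- cells stably complemented with human TDP1 were seeded at 400 cells/well with DMSO in place of 20 nM camptothecin. After compound pinning, cells grew at least 48 hr at 37 °C; viability read by CellTiter-Glo luminescence.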
IL-1B inflam inh: inhibitors of inflammasome signaling (IL-1 beta secretion) | THP-1 LPS/ATP IL-1B secretion, AlphaLISA, 16 h; active compounds read low | activity change, % at 57.5 µM | 4.7% of 360,000 active | AID 743279; in the data active means activity change below about -50%; inconclusive means mostly about -30% to -49%
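THP-1 cells pretreated 1 hr with compounds (up to 57.5 uM final), then stimulated with LPS (250 ng/mL final) plus ATP (1.25 mM final); secreted IL-1B measured by AlphaLISA after 16 hr, decreased signal indicating inhibition.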
Each line names hits and unclear results; the compound was inactive in the other large screens. Unless noted, the call rests on the fitted dose curve; in most records, active means well fitted curve in the direction sought with a large enough effect; inconclusive means small, poorly fitted or top-dose-only effect, or another doubt; inactive means no such curve, though single readings can be large; an effect the other way counts as inactive or inconclusive.

COc1ccc(-c2cnc3c(NC=O)cc(-c4ccc(C(=O)N5CCOCC5)cc4)cn23)cc1OC	TGFb SMAD3 inh inconclusive, TDP1 cell CPT 4.1µM, TDP1 cell noCPT 3.3µM, IL-1B inflam inh inconclusive (no result: TDP1 block)
Cc1c(C(=O)N(CCO)C(C)C)cnn1-c1ncc2c(n1)-c1ccccc1CCC2	TDP1 cell noCPT inconclusive (no result: TDP1 block, TGFb SMAD3 inh, HepG2 viability, IL-1B inflam inh)
Cc1cc(C)nc(NNC2=CC(=[N+]3CCCC3)CCC2)n1	TDP1 cell noCPT inconclusive
Cc1ccc(C(C)C)c(OCC#CCN2CCOCC2)c1	none (no result: TDP1 block)
CCc1ccc(NC(=O)N2CC=C(c3c[nH]c4ccccc34)CC2)cc1	TDP1 cell CPT 5.8µM, TDP1 cell noCPT 5.2µM (no result: TGFb SMAD3 inh, IL-1B inflam inh)
COc1ccc(N2CCN(C(=O)C3CCCN(S(=O)(=O)c4ccc(C)cc4)C3)CC2)cc1 (stereo not drawn)	TDP1 cell CPT 9.2µM, TDP1 cell noCPT 9.2µM (no result: TDP1 block)
O=C(Nc1ccc(N2CCN(C(=O)c3ccccc3)CC2)cc1)c1cccs1	TDP1 cell CPT 18.4µM, TDP1 cell noCPT 20.6µM, IL-1B inflam inh -58.6
COCCNC(=O)c1cc(-c2ccccc2)n(CC2CC(c3ccc(OC)cc3)=NO2)n1 (stereo not drawn)	TDP1 cell CPT inconclusive, TDP1 cell noCPT inconclusive
CCc1ccc(CNC(=O)c2ccc3nc(SCc4ccc(F)cc4)n(C)c3c2)cc1	TGFb SMAD3 inh inconclusive, TDP1 cell CPT 15µM, TDP1 cell noCPT 21µM (no result: IL-1B inflam inh)
CNC(=O)C1(C(F)(F)F)CC(CCCO)CCCO1 (stereo not drawn)	none (no result: TDP1 cell CPT, TDP1 cell noCPT, IL-1B inflam inh)
Cc1ccc(Cl)cc1NC(=O)Cn1c(C)csc1=O	none
O=C(O)c1ccccc1C(=O)c1ccc2oc(=O)[nH]c2c1	none (no result: TDP1 block)
Cc1ccc(SCC(=O)Nc2ccc(S(=O)(=O)Nc3nccs3)cc2)cc1	TDP1 cell CPT inconclusive, TDP1 cell noCPT 3.7µM
CCOC(=O)N1CCN(c2ccc(S(=O)(=O)N(Cc3ccccc3)Cc3ccccc3)cn2)CC1	TDP1 cell CPT 13µM, TDP1 cell noCPT 13µM
CSC1=C(C#N)C(=O)NC(c2ccc(Cl)cc2)S1 (stereo not drawn)	TDP1 cell CPT inconclusive, TDP1 cell noCPT 16µM, IL-1B inflam inh inconclusive (no result: TDP1 block)
N#CC1=C(Nc2ccccc2)SC=C(c2ccccc2)N=C1N1CCOCC1	TDP1 cell CPT 5.8µM, TDP1 cell noCPT 29µM
CCOC(=O)C[n+]1c(C)csc1C	none
Cc1cc(-c2csc(N)n2)c(C)n1CCC(C)C	TDP1 cell CPT inconclusive, TDP1 cell noCPT inconclusive
CC(=O)NC(CC(=O)OCC(=O)c1ccc(NC(=O)CC(C)C)cc1)c1ccccc1 (stereo not drawn)	TDP1 block 44.7µM
CCCCNC(=O)C1(C)CCCCN1C(=O)c1ccc2c(c1)C(C)(C)CCC2(C)C (stereo not drawn)	TGFb SMAD3 inh inconclusive, TDP1 cell CPT 3.66µM, TDP1 cell noCPT 2.06µM (no result: TDP1 block)
CCOc1ccccc1C(=O)NN1C(=O)CCC1=O	TDP1 cell CPT inconclusive, TDP1 cell noCPT 18µM
Cc1[nH]c2ccccc2c1CC#N	TDP1 cell CPT inconclusive (no result: TDP1 block)
O=C(CCCc1ccccc1)Nc1ccnn1C1CCN(Cc2ccccc2)CC1	TDP1 cell CPT inconclusive, TDP1 cell noCPT inconclusive
O=C1C2C3C=CC(C4CC34)C2C(=O)N1c1ccc2c(c1)OCO2 (stereo not drawn)	TDP1 cell CPT inconclusive, TDP1 cell noCPT inconclusive
Cc1cc(Nc2cc(F)ccc2C)nc(-n2nc(C)cc2C)n1	TGFb SMAD3 inh inconclusive, TDP1 cell CPT 5.2µM, TDP1 cell noCPT 5.2µM (no result: IL-1B inflam inh)
Cc1ccccc1OCC(=O)NNC(=O)Nc1ccc(Cl)cc1	TDP1 cell CPT 5.8µM, TDP1 cell noCPT 4.6µM
CC(=O)N1CCOc2cc(S(=O)(=O)Nc3cc(C(F)(F)F)ccc3Cl)c(C)cc21	none (no result: IL-1B inflam inh)
CC1=C(C(=O)Nc2ccc(C)cc2C)C(c2cccs2)n2nc(SCc3ccccc3Cl)nc2N1 (stereo not drawn)	TDP1 cell CPT 10.3µM, TDP1 cell noCPT 6.51µM (no result: IL-1B inflam inh)
CCOc1ccc2[nH]c(C(=O)N/N=C/c3ccc(OC)cc3)cc2c1	TGFb SMAD3 inh inconclusive, TDP1 cell CPT 0.581µM, TDP1 cell noCPT 0.581µM (no result: TDP1 block)
